Bioassay records: PubChem, National Center for Advancing Translational Sciences (NCATS)
Hits are enriched below; roughly 7.8% of the tested compounds scored in any of these assays.
Lassa entry inh = blocks Lassa virus binding to or entry into cells. Potency, µM (titrated, usually from 37.9 µM), for inactives: at the highest dose activity change, negative = inhibition, usual class: inhibitors. 300,000 compounds, 1.2% hits. Lassa virus pseudotype entry inhibition, cell reporter. AID 540256; calls by dose curve; tested in HEK293 cells; also: potency is read from the fitted curve at half-maximal effect; nearly all actives have a fitted effect of over 50% in size
HCV inh = inhibitors of hepatitis C virus infection; Potency, µM (series often up to 41.8 µM), inactives show top-dose activity change, negative = inhibition, usual class: inhibitors; 340,000 compounds, 3.4% hits; Huh7.5.1 HCVcc-Cre infection, luciferase reporter, 44 h; active = well fitted inhibition curve with a large enough effect; inconclusive = small, poorly fitted or top-dose-only effect, or another doubt; inactive = no such curve, though single readings can be large or run the other way; also: potency is read from the fitted curve at half-maximal effect
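HCVcc-Cre virus at an moi near 0.5 was added right after compound to cells cultured 4 h from seeding (1,000 cells/well). Luciferase activity was determined 44 h later, 15 min after substrate addition at RT.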
Vaccinia Venus = inhibitors of vaccinia virus (Venus reporter); Vaccinia virus Venus reporter expression, fluorescence; Potency, µM (top dose mostly 36.5 µM), for inactives: top-dose activity change, negative = inhibition, usual class: inhibitors; 330,000 compounds, 0.46% hits; calls by dose curve; tested in A549 cells; also: potency is read from the fitted curve at half-maximal effect; nearly all actives have a fitted effect of over 30% in size
Vaccinia mCherry = vaccinia inhibition (mCherry reporter) | Potency, µM (top dose mostly 36.5 µM), without a hit: top-dose activity change, negative = inhibition, most hits filed as inhibitors | 310,000 compounds, 0.63% hits | Vaccinia virus mCherry reporter infection, fluorescence; calls by dose curve; tested in A549 cells; also: potency is read from the fitted curve at half-maximal effect; nearly all actives have a fitted effect of over 35% in size
Marburg entry inh = blocks Marburg virus binding to or entry into cells | Marburg virus pseudotyped entry inhibition, cell reporter | Potency, µM (doses to about 37.8 µM), without a hit: at the top dose activity change, negative = inhibition, hits mostly inhibitors | 300,000 compounds, 1.8% hits | AID 540276; calls by dose curve; tested in HEK293 cells; also: potency is read from the fitted curve at half-maximal effect
HCMV inh = human cytomegalovirus inhibition; HFF cells, HCMV-luciferase reporter, 72 h; stronger effect = lower value; AID 1259415; 410,000 compounds, 4.5% hits; activity change, negative = inhibition, % at 57.5 µM; in the data active = activity change below about -60%; inconclusive = no clear call, values can overlap the other calls; inactive = above about -39%
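Compounds were evaluated in HFFs infected with an HCMV luciferase reporter virus (MOI 1 PFU/cell). Luciferase in lysates collected 72 h post infection served as the replication measure.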
Numbers without * were called inactive; i = inactive; ? = inconclusive; . = no result shown; [ ] = remark or other dose. % is scaled to controls: 0 for no effect and ±100 for the full control effect.

SMILES	Lassa entry inh	HCV inh	Vaccinia Venus	Vaccinia mCherry	Marburg entry inh	HCMV inh
CSc1nc(Cl)c(Cc2ccc(OCC(C)C)cc2)c(N2CCOCC2)n1	.	11µM*	.	.	3%	?
CCc1nn2c(=O)cc(COC(=O)c3ccc(NC(=O)C4CCCCC4)cc3)nc2s1	-1%[46.1 µM]	.	-17%	i	.	8
COc1ccccc1C1CN(CCNC(=O)c2ccccc2Cl)Cc2ccccc2O1 (stereo not given)	.	.	-16%	i	.	.
COC(=O)c1cn(C(=O)c2ccc(OC)cc2)c2ccccc12	-20%[46.1 µM]	?	?	-22%	?	-65*
O=C1C=C(Nc2ccccc2)c2ccccc2C1=O	7.1µM*	8.9µM*	7.9µM*	?	?	-64*
CCN1CCCC1CNCc1cc2ccc(SC)cc2nc1-c1cc(OC)ccc1OC (stereo not given)	.	.	27%	9%	.	.
COc1cc2c(c3oc(-c4ccccc4)cc(=O)c13)C=CC(C)(C)O2	.	1µM*	-25%	-30%	.	?
Cc1ccc(NC(=O)c2ccc3c(c2)OCCO3)cc1S(=O)(=O)Nc1cccc(Cl)c1	?	10µM*	?	-23%	?	-33
CCOc1ccccc1NC(=O)Cn1c(=O)n(-c2ccc(F)cc2)c(=O)c2sc3ccccc3c21	0%[46.1 µM]	.	0%	-6%	?	48
O=[N+]([O-])c1cccc(C=NNc2ccc3ccccc3n2)c1O	2.5µM*	?	?	?	2.2µM*	-97*
Cc1cccc(N2CCN(C(=O)c3cc4c(=O)n(C)c5ccccc5c4n3C)CC2)c1C	.	0%	-24%	?	.	?
C[C@H]1CCC2[C@](C)(CO)[C@@H](O)CC[C@]2(C)[C@@]12CCC(CO)(CCO)O2 (stereo not given in full)	-1%[46.1 µM]	7%	-7%	-10%	19%[46.1 µM]	29
COC(=O)C1=C(C)N(Cc2cccc(C(F)(F)F)c2)C(=NCc2ccc(OC)cc2)NC1c1cccc(C(F)(F)F)c1 (stereo not given)	.	.	.	.	.	-99*
CSc1cccc(NC(=O)Cn2c(=O)n(Cc3ccccc3)c(=O)c3sc4ccccc4c32)c1	-9%[46.1 µM]	.	-8%	-15%	-12%[46.1 µM]	-11
COC(=O)c1ccc(C(=O)NCC2Cc3cc(F)cc(-c4cncnc4)c3O2)cc1 (stereo not given)	.	.	0%	i	.	.
Cc1ccccc1OCC(=O)Nc1ccc2nc(SCC(=O)N3CCCC3)sc2c1	11%[46.1 µM]	.	-10%	-4%	?	-35
CCOC(=O)c1c(NC(=O)COc2cccc(C(F)(F)F)c2)sc2c1CCCCC2	13%[46.1 µM]	.	4%	-1%	.	13
Cc1ccc2c(c1)c1c(c(=O)n(Cc3ccccc3)c(=O)n1Cc1cccc(C(F)(F)F)c1)n2C	7%[46.1 µM]	.	-8%	-1%	.	34
Cc1ccc(C(=O)Nc2ccc(N3CCN(C(=O)c4ccco4)CC3)cc2)c(Cl)c1	?	11µM*	-9%	-17%	-6%[46.1 µM]	-32
Cc1nn(CC(=O)NC2CC2)c(=O)c2cc3ccccc3n12	.	.	-4%	-3%	1%[46.1 µM]	2
CCC(C)(C)C1CCC2(CC1)NC(=O)N(CC(=O)N(C)Cc1ccc3c(c1)OCCO3)C2=O (stereo not given)	.	13µM*	.	.	.	?
C/C=C/C(=O)OCC(=O)Nc1ccc(OC)c(Cl)c1	-8%	19%	10µM*	8.9µM*	2%	-6
O=c1[nH]nc(SCCS(=O)(=O)c2ccc(F)cc2)n1-c1ccccc1	-24%	-12%	2.2µM*	1.3µM*	-25%	-79*
COc1ccc2ccccc2c1/C=N\NC(=O)c1ccc(C)s1	7%[46.1 µM]	10µM*	-19%	-2%	-21%[46.1 µM]	?
COc1ccccc1Cn1c(=S)[nH]c2cc(C(=O)NCCN(C)C)ccc2c1=O	-1%[46.1 µM]	?	-27%	i	10µM*	-12
SMILES	Lassa entry inh	HCV inh	Vaccinia Venus	Vaccinia mCherry	Marburg entry inh	HCMV inh
CC(=O)c1ccc(N(C(=O)c2ccco2)C(C(=O)NC2CCCC2)c2cccs2)cc1 (stereo not given)	.	-14%	-16%	-12%	-6%[46.1 µM]	?
COc1ccc(N/C(N)=N/c2nc(C)cc(C)n2)cc1	.	.	-27%	-3%	.	-33
c1ccc(C2c3[nH]c4ccccc4c3CCN2Cc2cccn2-c2ccccn2)nc1 (stereo not given)	.	?	.	.	.	10
C=CCNc1nnc(Sc2ncccc2[N+](=O)[O-])s1	-1%	-17%	?	10µM*	-16%[46.1 µM]	?
Cc1cccc(Cl)c1N=CN1c2ccccc2-n2cccc2C1CCc1ccccc1 (stereo not given)	.	.	.	.	.	8
O=S(=O)(/C=C/c1ccccc1)N1CCC(n2c(C3CCCO3)nc3cccnc32)CC1 (stereo not given)	.	.	11%	1%	.	.
CCC(=O)Nc1cccc(-n2nnnc2SCC(=O)NCc2ccco2)c1	?	-26%	-14%	-20%[1.46 µM]	4%	-19
Cc1cc(C)c(S(=O)(=O)N2CCN(C(=O)C3COc4ccccc4O3)CC2)c(C)c1 (stereo not given)	.	11µM*	.	.	.	8
CN(C)CCCN1c2ccccc2Sc2ccc(C(F)(F)F)cc21	21µM*	?	?	?	6.3µM*	?
Nn1c(SCc2cccc(Cl)c2)nnc1-c1ccncc1	-2%	6%	-5%[7.34 µM]	i[7.34 µM]	-2%[46.1 µM]	-7
Cc1ccc(CNC(=O)c2ccc(-n3c(C)cc4c3CCCC4)cc2)cc1	?	.	-9%	-14%	.	-8
CC(C)(C)c1ccc(CSc2ccc(S(=O)(=O)N3CCOCC3)cn2)cc1	.	10µM*	.	.	.	?
CC(C)CC(N)c1csc(Nc2ncccn2)n1 (stereo not given)	.	.	?	7.9µM*	.	-27
Cc1ccc(NC(=O)c2ccc3c(c2)CCN3S(C)(=O)=O)cc1C	?	11µM*	-26%	i	?	72
O=C(Nc1ccc(OC(=O)c2ccco2)cc1)c1ccco1	10%	15%	.	.	25%	17
Nc1c(N(CCC2=CCCCC2)C(=O)COc2ccc(F)cc2Cl)c(=O)[nH]c(=O)n1Cc1ccccc1	.	?	.	.	.	-98*
CC(=O)N1CN(C2CC(C)(C)NC(C)(C)C2)Cc2c1sc1c2CCCC1	?	?	0%	-19%	?	-63*
C/C(CC(=O)N1CCN(C=O)CC1)=N\NC(=O)c1cc2ccccc2cc1O	-17%	12%	-3%	i	?	-64*
O=C1c2oc3ccccc3c(=O)c2C(c2ccc(Br)cc2)N1c1ccccn1 (stereo not given)	-1%[46.1 µM]	.	-10%	i	.	2
CC(C)[C@H]1COCCS(=O)(=O)N1Cc1ccc(Cl)cc1	.	17%	?	25µM*	.	-26
C#CCN(C[C@H]1[C@H](OC(=O)NCC2CCCCC2)[C@H](OC(=O)NCC2CCCCC2)C[C@@H](C(=O)OC)[C@H]1C(=O)OC)S(=O)(=O)c1ccc(C)cc1	.	.	?	-15%	.	-8
CC1CCN(c2nc3c(c(=O)n(C)c(=O)n3C)n2Cc2ccccc2)CC1	7.3µM*	?	-20%	20µM*	-23%	-31
CC(C)(C)S(=O)N1C[C@H]2CC(=O)C(CCO)=C2[C@@H]1CCO (stereo not given in full)	.	.	.	.	.	16
CCOC(=O)N1CCN(c2nc(-c3ccc(Cl)cc3)cs2)CC1	5%	?	-3%	i	-1%	?
C=C1CC(Cn2cc(Br)c(=O)[nH]c2=O)(c2ccc(-c3ccccc3)cc2)OC1=O (stereo not given)	?	?	7.9µM*	2.8µM*	?	-97*
COc1ccc(-c2nc3ccc(C(=O)NCC(OC)OC)cc3nc2-c2ccc(OC)cc2)cc1	-10%	?	-10%	-1%	?	-60*
C=CCNC(=S)NNC(=O)c1ccncc1	.	14%	-14%	i	.	-64*
CCOc1cc(/C=C(\C#N)C(=O)Nc2ccc(C)cc2)ccc1OCc1cc(=O)n2nc(CC)sc2n1	-25%[46.1 µM]	.	-8%	0%	-8%[46.1 µM]	4
